From PubChem BioAssay (NCI)
The panel holds about 83,000 compounds, 20% with a hit somewhere; the sample as a whole holds those more often.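 The endpoint reported here, percent growth, reads 100 for growth as untreated, 0 for no net growth and -100 for all cells dead.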 A number with no mark means an inactive call. Active and inactive are the calls of the source. How the source made its calls: active means growth percent below 10; inactive means the rest.

Legend:
Assay in all cases: NCI-60 one-dose screen, 48 h (100 = growth as untreated, 0 = no growth, -100 = all killed)
Conditions in all cases: 10 µM unless noted
NCI-H23 lung = test system: NCI-H23 lung
NCI-H226 lung = test system: NCI-H226 lung
NCI-H322M lung = test system: NCI-H322M lung
HOP-62 NSCLC = test system: HOP-62 NSCLC
NCI-H460 lung = test system: NCI-H460 lung
HOP-92 NSCLC = test system: HOP-92 NSCLC
NCI-H522 lung = test system: NCI-H522 lung
A549/ATCC NSCLC = test system: A549/ATCC NSCLC
786-0 renal = test system: 786-0 renal
COLO 205 colon = test system: COLO 205 colon
DU-145 prostate = test system: DU-145 prostate
K-562 leukemia = test system: K-562 leukemia
MALME-3M melanoma = test system: MALME-3M melanoma
MDA-MB-231 breast = test system: MDA-MB-231 breast
RXF 393 renal = test system: RXF 393 renal
SF-268 CNS = test system: SF-268 CNS
SF-295 CNS = test system: SF-295 CNS
SF-539 CNS = test system: SF-539 CNS
UACC-257 melanoma = test system: UACC-257 melanoma
M14 melanoma = test system: M14 melanoma

Row | Compound | growth (NCI-H23 lung) | growth (NCI-H226 lung) | growth (NCI-H322M lung) | growth (HOP-62 NSCLC) | growth (NCI-H460 lung) | growth (HOP-92 NSCLC) | growth (NCI-H522 lung) | growth (A549/ATCC NSCLC) | growth (786-0 renal) | growth (COLO 205 colon) | growth (DU-145 prostate) | growth (K-562 leukemia) | growth (MALME-3M melanoma) | growth (MDA-MB-231 breast) | growth (RXF 393 renal) | growth (SF-268 CNS) | growth (SF-295 CNS) | growth (SF-539 CNS) | growth (UACC-257 melanoma) | growth (M14 melanoma)
1 | COc1cc(-c2cc(-c3ccc(N(C)C)cc3)nc(N3CCC(O)CC3)c2C#N)cc(OC)c1OC | 3.6% (active) | -6.93% (active) | 25.8% | 41.4% | -27.9% (active) | -25% (active) | -36.3% (active) | 11.5% | -3.55% (active) | -17.2% (active) | 33% | 1.74% (active) | -45.3% (active) | -50.9% (active) | -5.34% (active) | 22.1% | -44.3% (active) | -0.969% (active) | -51.8% (active) | -69.3% (active)
2 | Cc1ccc(-n2c(=S)[nH]c3sc4c(c3c2=O)CCC(=O)C4)cc1 | 68.7% | 83.4% | 89.5% | 63.6% | 17.2% | 57% | 10.2% | 51.8% | 29.5% | 81.6% | 37.8% | 17% | 50.9% | 54.6% | 23.8% | 48.2% | 47.9% | 11.8% | 54.5% | 25.9%
3 | CCOC(=O)C(=Cc1cccc(Cl)c1)C(=O)OCC | 57.2% | -65.4% (active) | 84.2% | 85.2% | 74.4% | 13.2% | -42.9% (active) | 46.9% | 7.82% (active) | -2.83% (active) | 28% | -11.1% (active) | -27.5% (active) | 1.37% (active) | -27.8% (active) | 26.4% | 77.2% | 9.28% (active) | 26.1% | 11.9%
4 | CCOC(=O)c1nc(Nc2ccc(NC(=O)Nc3ccc(F)cc3)cc2)c2ccccc2n1 | 92.3% | 90.4% | 97% | 97.6% | 99.1% | 106% | 98.5% | 102% | 106% | 108% | 108% | 102% | 92.6% | 95.9% | 93.2% | 98.3% | 99.8% | 99.9% | 103% | 97%
5 | COc1ccc(-c2csc(NC(=O)CSc3nc(-c4ccccc4)cc(=O)[nH]3)n2)cc1 | 51% | 78.7% | 90.1% | 50.7% | 78.7% | 90.2% | 58% | 64.6% | 67.4% | 56.6% | 76.1% | 42.9% | 60.2% | 83.5% | 86.5% | 77.9% | 53.3% | 78.3% | 77.1% | 59.1%
6 | C=CCn1cc(-c2nc3ccccc3s2)c2cc(-c3ccc4c5c(cccc35)C(=O)N(N)C4=O)ccc21 | 88.2% | 89.8% | 96.9% | 90.2% | 98.9% | 93.7% | 84.9% | 105% | 99.3% | 109% | 110% | 107% | 101% | 83.1% | 106% | 89.5% | 99.1% | 101% | 104% | 94.5%
7 | O=C(c1ccccc1)C1C(=O)N2C(=S)N(c3ccccc3)C(=O)C2C1c1ccc(Cl)cc1 (stereo not given) | 88.2% | 74.5% | 94.6% | 93.4% | 86.8% | 91.3% | 94% | 101% | 100% | 112% | 109% | 99.1% | 88.1% | 90.4% | 90.4% | 97.5% | 94.2% | 98% | 101% | 96.3%
8 | Fc1ccc(-c2nn(-c3ccccc3)cc2-c2nc3ccccc3o2)cc1 | 65.8% | 84.4% | 107% | 48.7% | 37.5% | 91.2% | 82.3% | 55.3% | 88.3% | 140% | 90.1% | 37.5% | 63.6% | 59.1% | 105% | 58.5% | 45.4% | 91.7% | 102% | 48.2%
9 | C=C1C(=O)O[C@H]2[C@H]1CC/C(COC(=O)N[C@H]1C[C@H](O[C@H]3C[C@](O)(C(=O)CO)Cc4c(O)c5c(c(O)c43)C(=O)c3c(OC)cccc3C5=O)O[C@@H](C)[C@H]1O)=C\CC[C@@]1(C)O[C@@H]21 | 91.1% | 58.2% | 98.7% | 78.7% | 63.4% | -5.4% (active) | -50.2% (active) | 77.2% | 43.1% | 36.2% | 69% | 7.56% (active) | -28.6% (active) | 11% | 19.2% | 64.2% | 102% | 20.8% | 61.4% | 82.6%
10 | CC[C@@H](C(=O)[C@@H](C)[C@@H](O)[C@H](C)[C@@H]1O[C@@H]([C@@H](CC)C(=O)NCCc2ccc(F)cc2)CC[C@@H]1C)C1O[C@]2(C=CC(=O)[C@]3(CC[C@@](C)([C@H]4CC[C@](O)(CC)[C@H](C)O4)O3)O2)[C@H](C)C[C@@H]1C (stereo not given in full) | 24.8% | 24.2% | 76.7% | 36% | 35% | -0.474% (active) | 33.3% | 20.3% | 50.3% | 29.5% | 50.5% | 17% | 36% | 13.8% | 42.7% | 24.2% | 18.4% | 47.7% | 43.5% | 25.4%
11 | COc1ccc(-c2nc(SCC(C)C)nc(N/N=C\c3ccc(F)cc3)c2C#N)cc1 | 97.4% | 81.4% | 67.7% | 109% | 25.7% | 89.9% | 107% | 69.9% | 83% | 94.8% | 94.3% | 94% | 81% | 93.1% | 111% | 86.6% | 75.8% | 91.6% | 102% | 92.7%
12 | CC(C)c1ccc(NC(=O)Nc2ccc(NC(=O)CCCC(=O)NOCc3ccccc3)cc2)cc1 | 98.4% | 85.2% | 90.6% | 91.2% | 77.9% | 104% | 71.3% | 85.3% | 101% | 93.4% | 94.3% | 83.4% | 82.8% | 93.9% | 109% | 95.9% | 91.2% | 75.1% | 86.5% | 97.3%
13 | CCN1CC(=O)N(/N=C2\C(=O)Nc3ccccc32)C1=S | 91.4% | 69.6% | 88.6% | 87% | 88.3% | 87.8% | 85.4% | 98.9% | 103% | 101% | 112% | 106% | 91% | 88.5% | 76.5% | 103% | 96.6% | 94.1% | 103% | 86%
14 | COC(=O)CCC(=O)C(=O)OC | 0.491% [10 mM] (active) | -14.9% [10 mM] (active) | 10.2% [10 mM] | 11.3% [10 mM] | 7.63% [10 mM] (active) | -16% [10 mM] (active) | -63.9% [10 mM] (active) | 26% [10 mM] | 5.84% [10 mM] (active) | 79.8% [10 mM] | 10.6% [10 mM] | 7.9% [10 mM] (active) | 42.4% [10 mM] | 35.5% [10 mM] | -8.87% [10 mM] (active) | -10.3% [10 mM] (active) | 30.2% [10 mM] | 4.1% [10 mM] (active) | -15.1% [10 mM] (active) | 7.27% [10 mM] (active)
15 | O=C1Nc2ccc(Br)cc2/C1=N/c1n[nH]c(=S)s1 | 93.3% | 99.4% | 107% | 89% | 106% | 94.8% | 93.4% | 98% | 97.8% | 114% | 106% | 90.8% | 107% | 105% | 109% | 91.5% | 101% | 99.7% | 99.6% | 99.8%
